PubChem BioAssay (Tox21)
Inconclusive results are not listed. Entries that show only a call come without a potency. Some compounds were tested as several samples or in several runs, with calls that do not always agree. The source made the active and inactive calls. Unless noted, calls follow the shape of the dose curve; as a rule, active = well fitted curve in the direction sought with a large enough effect in the repeat runs; inconclusive = weak or mixed curves; inactive = no such curve, though single readings can be large; an effect the other way counts as inactive or inconclusive.

Experiments:
[1] = biological target: Retinoic acid receptor RXR-alpha (Homo sapiens) (UniProt P19793); assay: qHTS assay to identify small molecule agonists of the RXR signaling pathway (AID 1159527; calls by dose curve; also: nearly all actives have a fitted effect of over 35% in size)
Sequence of Retinoic acid receptor RXR-alpha (Homo sapiens) (P19793 whole entry, looked up): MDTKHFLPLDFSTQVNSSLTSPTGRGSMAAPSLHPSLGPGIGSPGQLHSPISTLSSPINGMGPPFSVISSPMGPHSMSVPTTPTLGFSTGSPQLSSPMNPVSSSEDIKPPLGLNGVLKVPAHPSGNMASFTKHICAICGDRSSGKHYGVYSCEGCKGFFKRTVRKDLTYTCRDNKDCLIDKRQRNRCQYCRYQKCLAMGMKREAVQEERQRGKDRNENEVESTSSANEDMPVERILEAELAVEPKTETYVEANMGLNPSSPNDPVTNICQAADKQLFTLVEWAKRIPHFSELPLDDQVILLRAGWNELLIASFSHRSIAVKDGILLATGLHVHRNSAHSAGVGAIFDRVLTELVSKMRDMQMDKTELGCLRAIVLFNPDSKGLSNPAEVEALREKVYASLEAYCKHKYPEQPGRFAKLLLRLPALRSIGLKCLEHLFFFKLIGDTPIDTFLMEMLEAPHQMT
Procedure, shortened: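 Beta-lactamase reporter assay, agonist format. Engineered HEK 293T line, charcoal-stripped FBS at 2%, overnight (16 hr) exposure, fluorescence at 460 and 530 nm after 405 nm excitation.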

[2] = qHTS assay to identify small molecule agonists of the RXR signaling pathway - cell viability counter screen (AID 1159529);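 also: HEK 293T cells carrying an RXR-alpha UAS beta-lactamase reporter; series mostly up to about 77 µM; nearly all actives have a fitted effect of over 50% in size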
Procedure, shortened: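 Same-well viability check after the LiveBLAzer FRET read: CellTiter-Glo added, luminescence measured after 30 min at room temperature. Reporter HEK 293T cells had been treated with compounds for 16 hr following a 5 hr preincubation.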

[3] = qHTS assay to identify small molecule antagonists of the retinoid acid receptor (RAR) signaling pathway - cell viability counter screen (AID 1159551); also: nearly all actives have a fitted effect of over 35% in size
Procedure, shortened: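 C3RL4 RARE-luciferase line; cpds + retinol 1 uM final, 6 h, 37 C/5% CO2; CellTiter-Glo ATP luminescence, 30 min RT.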

[4] = qHTS assay to identify small molecule antagonists of the retinoic acid receptor (RAR) signaling pathway (AID 1159552; also: nearly all actives have a fitted effect of over 50% in size)
Procedure, shortened: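 Readout: luciferase luminescence, 30 min post-reagent at RT. Setup: C3RL4 RARE reporter cells, compounds plus retinol 1 uM final, 6 hr incubation at 37 C and 5% CO2.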

[5] = qHTS assay to identify small molecule agonists of the retinoic acid receptor (RAR) signaling pathway (AID 1159553)
Procedure, shortened: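 RARE-luc C3RL4 cells; overnight attachment 37 C/5% CO2; compound (DMSO) 6 hr; luciferase reagent, 30 min RT; luminescence read-out.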

[6] = qHTS assay to identify small molecule antagonists of the estrogen related receptor (ERR) signaling pathway from Tox21 library - cell viability counter screen (AID 1224834); also: nearly all actives have a fitted effect of over 30% in size
Procedure, shortened: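 Multiplexed viability counter screen in ERR cells: 17.5 h compound exposure at 37 C, CellTiter-Fluor added, 30 min at 37 C/5% CO2, fluorescence read.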

[7] = biological target: Luciferin 4-monooxygenase (Photinus pyralis) (UniProt P08659); assay: qHTS assay to identify small molecule inhibitors of firefly luciferase (AID 1224835); also: nearly all actives have a fitted effect of over 25% in size; also: potency is read from the fitted curve at half-maximal effect
Sequence of Luciferin 4-monooxygenase (Photinus pyralis) (P08659 whole entry, looked up): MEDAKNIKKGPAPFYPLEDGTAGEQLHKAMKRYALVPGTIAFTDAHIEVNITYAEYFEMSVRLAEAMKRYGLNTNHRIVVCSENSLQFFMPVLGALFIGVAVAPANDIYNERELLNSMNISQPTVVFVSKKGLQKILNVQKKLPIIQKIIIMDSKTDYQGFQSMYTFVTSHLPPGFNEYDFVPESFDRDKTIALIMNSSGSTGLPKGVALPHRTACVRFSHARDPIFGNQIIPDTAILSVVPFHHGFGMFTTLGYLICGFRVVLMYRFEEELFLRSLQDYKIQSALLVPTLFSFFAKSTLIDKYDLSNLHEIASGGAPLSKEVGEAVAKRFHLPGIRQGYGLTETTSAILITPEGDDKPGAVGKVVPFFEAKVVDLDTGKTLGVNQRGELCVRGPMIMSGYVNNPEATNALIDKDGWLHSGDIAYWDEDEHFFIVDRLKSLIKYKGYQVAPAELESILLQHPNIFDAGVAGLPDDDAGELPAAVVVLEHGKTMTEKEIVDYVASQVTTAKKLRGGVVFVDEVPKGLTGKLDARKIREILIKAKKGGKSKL
Procedure, shortened: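 Inhibition of purified Photinus luciferase is measured by luminescence. Substrate levels (D-luciferin, ATP) sit at their KM values. Each compound is tested in a concentration series.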

[8] = qHTS assay to identify small molecule agonists of the constitutive androstane receptor (CAR) signaling pathway - cell viability counter screen (AID 1224836); also: series mostly up to about 92 µM; nearly all actives have a fitted effect of over 45% in size
Procedure, shortened: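 Compound titrations (15 concentrations) went onto HepG2-CYP2B6-hCAR cells 4 h after seeding, alongside PK11195 at a final 0.75 uM; a 23 h, 37 C/5% CO2 incubation preceded CellTiter-Fluor viability measurement.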

[9] = qHTS assay to identify small molecule antagonists of the constitutive androstane receptor (CAR) signaling pathway - cell viability counter screen (AID 1224837); also: series mostly up to about 92 µM; nearly all actives have a fitted effect of over 45% in size
Procedure, shortened: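 Read-out: CellTiter-Fluor fluorescence after 23 hr at 37 C/5% CO2. Cells: HepG2 double-stable for hCAR and CYP2B6-2.2kb. Compounds tested at 15 concentrations in the presence of CITCO, final concentration 50 nM.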

[10] = qHTS assay to identify small molecule antagonists of the estrogen related receptor signaling pathway with the pleiotropic PPARgamma coactivator (PGC) from Tox21 10K library - cell viability counter screen (AID 1224840; active = well fitted cell-killing curve with a large enough effect in the repeat runs, not every such curve was filed as active; also: nearly all actives have a fitted effect of over 40% in size)
Procedure, shortened: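 Fluorescence read-out of CellTiter-Fluor viability reagent, added after cells had been exposed to compound in DMSO for 17.5 h at 37 C; 30 min development at 37 C/5% CO2. Cells: PGC/ERR line, 2,000/well.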

[11] = qHTS assay to identify small molecule antagonists of the estrogen related receptor signaling pathway with the pleiotropic PPARgamma coactivator (PGC) from Tox21 10K library (AID 1224841; call rule not given here; also: actives are mostly falling curves and most rising ones were filed inactive; nearly all actives have a fitted effect of over 50% in size; also: potency is read from the fitted curve at half-maximal effect)
Procedure, shortened: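 Luminescence read-out (One-Glo luciferase reagent, 30 min at room temperature) from PGC/ERR cells exposed to DMSO-dissolved test compounds for 18 h at 37 C; cells, 2,000 per well, had been preincubated 6 h before compound transfer.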

[12] = qHTS assay to identify small molecule agonists of the estrogen related receptor signaling pathway with the pleiotropic PPARgamma coactivator (PGC) from Tox21 10K library (AID 1224842); also: nearly all actives have a fitted effect of over 15% in size
Procedure, shortened: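 Luminescence from One-Glo (30 min, room temperature) measured after PGC/ERR cells had 18 h at 37 C with pinned compound (23 nL in DMSO). Cells had been seeded at 2,000 per well and pre-incubated 6 h.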

[13] = biological target: Nuclear receptor subfamily 1 group I member 3 (Homo sapiens) (UniProt Q14994); assay: qHTS assay to identify small molecule antagonists of the constitutive androstane receptor (CAR) signaling pathway (AID 1224838);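 also: HepG2 cells stably expressing hCAR with CYP2B6 luciferase reporter stimulated by CITCO; nearly all actives have a fitted effect of over 40% in size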
Sequence of Nuclear receptor subfamily 1 group I member 3 (Homo sapiens) (Q14994 whole entry, looked up): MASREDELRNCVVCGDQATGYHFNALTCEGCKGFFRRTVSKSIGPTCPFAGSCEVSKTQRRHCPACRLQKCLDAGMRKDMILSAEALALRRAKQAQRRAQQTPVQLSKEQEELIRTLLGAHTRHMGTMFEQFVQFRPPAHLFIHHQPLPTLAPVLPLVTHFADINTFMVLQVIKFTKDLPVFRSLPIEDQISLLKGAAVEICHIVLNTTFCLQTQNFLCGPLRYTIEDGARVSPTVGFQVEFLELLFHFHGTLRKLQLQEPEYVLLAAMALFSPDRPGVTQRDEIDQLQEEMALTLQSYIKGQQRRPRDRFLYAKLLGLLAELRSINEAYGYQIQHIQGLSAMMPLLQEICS
Procedure, shortened: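 Read-out: ONE-Glo luciferase luminescence after 30 min at room temperature. HepG2-CYP2B6-hCAR double-stable cells, compounds in 15-point titration plus 50 nM CITCO final, 24 h at 37 C/5% CO2.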

[14] = biological target: Nuclear receptor subfamily 1 group I member 3 (Homo sapiens) (UniProt Q14994); assay: qHTS assay to identify small molecule agonists of the constitutive androstane receptor (CAR) signaling pathway (AID 1224839);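 also: HepG2 cells stably carrying human CAR and a CYP2B6 luciferase reporter; series mostly up to about 92 µM; nearly all actives have a fitted effect of over 15% in size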
Procedure, shortened: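 In this screen, CAR-driven CYP2B6 promoter activity is measured by luminescence in HepG2-CYP2B6-hCAR cells after 24 h with test compounds and 0.75 uM PK11195 (final concentration).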

[15] = qHTS assay to identify small molecule antagonists of the estrogen related receptor (ERR) signaling pathway - cell viability counter screen (AID 1224818); also: series mostly up to about 46 µM
Procedure, shortened: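 Fluorescence from CellTiter-Fluor, read 30 min after reagent addition at 37 C, measured viability of ERR cells exposed to compounds for 17.5 h. Cells had settled 6 h before dosing.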

[16] = qHTS assay to identify small molecule antagonists of the estrogen related receptor (ERR) signaling pathway (AID 1224819; also: series mostly up to about 46 µM; nearly all actives have a fitted effect of over 50% in size)
Procedure, shortened: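 Luminescence readout (One-Glo, 30 min, RT) of ERR cell line after 18 h compound exposure at 37 C; cells seeded 2,000/well, pre-incubated 6 h, compounds pinned from DMSO stocks.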

[17] = qHTS assay to identify small molecule agonists of the estrogen related receptor (ERR) signaling pathway (AID 1224820)
Procedure, shortened: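 After 6 h plating (2,000 cells/well) and 18 h compound treatment at 37 C, ERR cells were lysed with One-Glo and luminescence read after 30 min at room temperature.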

[18] = test system: estrogen-related receptor alpha (ERRalpha) with PGC-1alpha coactivator, human; assay: qHTS assay to identify small molecule antagonists of the estrogen related receptor signaling pathway with the pleiotropic PPARgamma coactivator (PGC) (AID 1224821; calls by dose curve)
Procedure, shortened: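 Luminescence from One-Glo luciferase reagent (30 min, room temperature) measured after 18 h compound treatment at 37 °C. Cells carry the PGC/ERR reporter and were seeded 6 h prior to dosing.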

[19] = qHTS assay to identify small molecule antagonists of the estrogen related receptor signaling pathway with the pleiotropic PPARgamma coactivator (PGC) cell viability counter screen (AID 1224822; also: series mostly up to about 46 µM)
Procedure, shortened: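 Fluorescence read-out of CellTiter-Fluor after 30 min at 37 C; PGC/ERR cells, 2,000 per well, had been exposed to DMSO-dissolved compounds for 17.5 h following a 6 h pre-incubation.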

[20] = qHTS assay to identify small molecule agonists of the estrogen related receptor signaling pathway with the pleiotropic PPARgamma coactivator (PGC) (AID 1224823)
Procedure, shortened: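 Luminescence from One-Glo reagent (30 min, room temperature) was read after 18 h compound treatment at 37 C of PGC/ERR cells plated 6 h beforehand; compounds delivered in DMSO by pin tool.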

Compound | Potency [1] | outcome [2] | outcome [3] | outcome [4] | Potency [5] | Potency [6] | Potency [7] | Potency [8] | Potency [9] | Potency [10] | Potency [11] | outcome [12] | outcome [13] | Potency [14] | outcome [15] | outcome [16] | outcome [17] | outcome [18] | outcome [19] | outcome [20]
CN(C)c1ccc(Cc2ccc(N(C)C)cc2)cc1 | inactive | inactive | inactive | inactive | inactive | inactive | inactive | inactive | inactive | inactive | inactive | inactive |  |  |  |  |  |  |  | 
COC(=O)c1cccnc1 | inactive | inactive | inactive | inactive | inactive | inactive | inactive | inactive | inactive | inactive | inactive | inactive | inactive | inactive |  |  |  |  |  | 
NCCCCCCN | inactive | inactive | inactive | inactive | inactive | inactive | inactive | inactive | inactive | inactive | inactive | inactive |  |  |  |  |  |  |  | 
CC(=O)Oc1ccc(C)cc1 | inactive | inactive | inactive | inactive | inactive | inactive | inactive | inactive | inactive | inactive |  |  |  |  |  |  |  |  |  | 
CC(C)(C)c1cc(Cc2cc(C(C)(C)C)c(O)c(C(C)(C)C)c2)cc(C(C)(C)C)c1O | inactive | inactive | inactive | inactive | inactive | inactive | inactive | inactive | inactive | inactive |  |  | inactive | inactive |  |  |  |  |  | 
CC(=O)OC1CC(C)OC(C)O1 (stereo not drawn) | inactive | inactive | inactive | inactive | inactive | inactive | inactive | inactive | inactive | inactive | inactive | inactive | inactive | inactive |  |  |  |  |  | 
CN(C)CCOC(=O)COc1ccc(Cl)cc1 | inactive | inactive | inactive | inactive | inactive | inactive | inactive | inactive | inactive | inactive | inactive | inactive |  |  | inactive | inactive | inactive | inactive | inactive | inactive
O=[N+]([O-])c1ccc2nc[nH]c2c1 | inactive | inactive | inactive |  |  | inactive | inactive | inactive | inactive | inactive |  |  | inactive | inactive |  |  |  |  |  | 
N[C@H](Cc1c[nH]c2ccccc12)C(=O)O | inactive | inactive | inactive | inactive | inactive | inactive | inactive | inactive | inactive | inactive |  |  |  |  |  |  |  |  |  | 
CCNc1cccc(C)c1 | inactive | inactive | inactive | inactive | inactive | inactive | inactive | inactive | inactive | inactive | inactive | inactive | inactive | inactive |  |  |  |  |  | 
Cc1ccc(C(C)C)c(O)c1 | inactive | inactive | inactive | inactive | inactive | inactive | inactive | inactive | inactive | inactive | inactive | inactive | inactive |  |  |  |  |  |  | 
CC(C)(Oc1ccc(CCNC(=O)c2ccc(Cl)cc2)cc1)C(=O)O | inactive | inactive | inactive |  |  | inactive | 35.6 µM (active) | inactive | inactive | inactive | inactive | inactive | inactive | inactive | inactive | inactive | inactive | inactive | inactive | inactive
COCCCN | inactive | inactive | inactive |  |  | inactive | inactive | inactive | inactive | inactive |  |  | inactive | inactive |  |  |  |  |  | 
CC(CCl)OP(=O)(OC(C)CCl)OC(C)CCl (stereo not drawn) | inactive | inactive | inactive | inactive | inactive | inactive | inactive | inactive | inactive | inactive | 38.6 µM (active) and inactive | inactive | inactive |  |  |  |  |  |  | 
C=CC(=O)OCCC(=O)O | inactive | inactive | inactive | inactive | inactive | inactive | inactive | inactive | inactive | inactive | inactive |  | inactive | inactive |  |  |  |  |  | 
COc1ccc(N)c(C)c1 | inactive | inactive | inactive |  |  | inactive | inactive | inactive | inactive | inactive |  |  | inactive | inactive |  |  |  |  |  | 
CC(C)c1cccc(C(C)C)c1 | inactive | inactive | inactive | inactive | inactive | inactive | inactive | inactive | inactive | inactive | inactive | inactive |  |  |  |  |  |  |  | 
CC(=O)CC(C)(C)O | inactive | inactive | inactive | inactive | inactive | inactive | inactive | inactive | inactive | inactive | inactive | inactive |  |  |  |  |  |  |  | 
CC1(C)S[C@@H]2[C@H](NC(=O)COc3ccccc3)C(=O)N2[C@H]1C(=O)O | inactive | inactive | inactive | inactive | inactive | inactive | inactive | inactive | inactive | inactive | inactive | inactive | inactive | inactive |  |  |  |  |  | 
CC(=O)CCC=C(C)C | inactive | inactive | inactive | inactive | inactive | inactive | inactive | inactive | inactive | inactive | inactive | inactive |  |  |  |  |  |  |  | 
